Among the data in PubChem BioAssay (EPA / NIEHS) are outcome and AC50 values, retold here.

Read-out in assay [1]: Macrophage colony-stimulating factor (MCSF), CSF1 (gene 1435)
Description: BSK_LPS_MCSF: BioMAP Diversity Plus: LPS Assay for Macrophage colony-stimulating factor (MCSF) Biomarker Activity (AID 2283083). The following applies: primary human HUVEC with PBMC; actives raise or lower the signal. The method in brief:
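HUVEC–PBMC co-culture, M-CSF measured by ELISA 24 h after chemical dosing. Fitted in both directions relative to DMSO as negative control; overt cytotoxicity assessed by SRB total-protein staining in parallel cultures.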

Read-out in assay [2]: Tissue Factor, F3 (gene 2152)
The experiment in a line: BSK_LPS_TissueFactor: BioMAP Diversity Plus: LPS Assay for Tissue Factor Biomarker Activity (AID 2283084). The following applies: primary human HUVEC with PBMC; actives raise or lower the signal. The gist of the method:
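Human umbilical vein endothelial cells co-cultured with PBMC were dosed with compound. Cell-surface CD142 was measured by ELISA 24 h later. Activity was fitted bidirectionally against DMSO, with SRB total-protein staining in parallel cultures for cytotoxicity.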

Read-out in assay [3]: Tumor necrosis factor (Homo sapiens) (UniProt P01375)
The experiment in a line: BSK_LPS_TNFa: BioMAP Diversity Plus: LPS Assay for Tumour Necrosis Factor alpha (TNFa) Biomarker Activity (AID 2283085). To be noted: primary human HUVEC with PBMC; actives raise or lower the signal. The method in brief:
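Human umbilical vein endothelial cells co-cultured with PBMC and stimulated with LPS. TNFa was measured by ELISA 24 h after chemical dosing, fitted bidirectionally relative to DMSO.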

Read-out in assay [4]: Vascular cell adhesion molecule 1 (VCAM1), VCAM1 (gene 7412)
The experiment in a line: BSK_LPS_VCAM1: BioMAP Diversity Plus: LPS Assay for Vascular cell adhesion molecule 1 (VCAM1) Biomarker Activity (AID 2283086). To be noted: primary human HUVEC with PBMC; actives raise or lower the signal. The gist of the method: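 Human umbilical vein endothelial cells co-cultured with PBMC and stimulated with LPS; VCAM-1 measured by ELISA 24 h after dosing. Bidirectional curve fitting against DMSO baseline; cytotoxicity tracked in parallel by SRB total-protein staining.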

Read-out in a further assay: CD38, CD38 (gene 952)
The experiment in a line: BSK_SAg_CD38: BioMAP Diversity Plus: SAg Assay for CD38 Biomarker Activity (AID 2283087). The following applies: primary human HUVEC with PBMC; actives raise or lower the signal. The gist of the method:
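Human HUVEC plus PBMC co-culture stimulated with superantigen; CD38 measured by ELISA 24 h after chemical dosing. Fluorescence read-out, bidirectional fit against DMSO; cytotoxicity tracked in parallel by SRB and Alamar Blue.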

Read-out in the next assay: CD40, CD40 (gene 958)
The experiment in a line: BSK_SAg_CD40: BioMAP Diversity Plus: SAg Assay for CD40 Biomarker Activity (AID 2283088). The following applies: primary human HUVEC with PBMC; actives raise or lower the signal. The gist of the method: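 HUVEC plus PBMC co-culture, superantigen-activated, with CD40 read by ELISA 24 h after dosing. Curves fitted in both directions against DMSO. Overt cytotoxicity checked by parallel SRB total-protein staining.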

Read-out in a further assay: CD69, CD69 (gene 969)
Description: BSK_SAg_CD69: BioMAP Diversity Plus: SAg Assay for CD69 Biomarker Activity (AID 2283089).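 On AC50: cell surface CD69 protein quantified by ELISA with fluorescence detection.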 To be noted: primary human HUVEC with PBMC; actives raise or lower the signal. The method in brief:
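Endothelial/PBMC co-culture; chemical added; 24 h incubation; CD69 ELISA with fluorescence detection; bidirectional fit vs DMSO.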

Read-out in assay [5]: Monocyte Chemoattractant Protein-1 (MCP1), CCL2 (gene 6347)
The experiment in a line: BSK_SAg_MCP1: BioMAP Diversity Plus: SAg Assay for Monocyte Chemoattractant Protein-1 (MCP1) Biomarker Activity (AID 2283090). To be noted: primary human HUVEC with PBMC; actives raise or lower the signal. The method in brief: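 MCP-1 levels in the endothelial–PBMC SAg co-culture were quantified by ELISA at 24 h post-dosing; both increases and decreases versus DMSO scored. Cytotoxicity monitored by SRB total protein in parallel cultures.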

Read-out in assay [6]: E-selectin (Homo sapiens) (UniProt P16581)
Description: BSK_SAg_Eselectin: BioMAP Diversity Plus: SAg Assay for Eselectin Biomarker Activity (AID 2283091). The following applies: primary human HUVEC with PBMC; actives raise or lower the signal. The method in brief:
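Human umbilical vein endothelial cells co-cultured with peripheral blood mononuclear cells, SAg system. E-selectin is measured by ELISA 24 h after dosing and fitted bidirectionally against DMSO. Cytotoxicity is checked by SRB staining of parallel cultures.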

Read-out in assay [7]: Monokine induced gamma interferon (MIG), CXCL9 (gene 4283)
Description: BSK_SAg_MIG: BioMAP Diversity Plus: SAg Assay for Monokine induced gamma interferon (MIG) Biomarker Activity (AID 2283092). To be noted: primary human HUVEC with PBMC; actives raise or lower the signal. The method in brief:
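Measures CXCL9 protein by ELISA in a human vascular primary-cell co-culture (umbilical vein endothelium with PBMC) 24 h after chemical addition. Activity is scored up or down from the DMSO control.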

A short description of assay [8]: BSK_SAg_PBMCCytotoxicity: PBMC Cytotoxicity Assessment in the BioMAP Diversity Plus: SAg Assay (AID 2283093).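 Further: PBMC viability measured as Alamar Blue reduction fluorescence at 546/580 nm; fitted both ways against DMSO so a hit may be loss or gain of signal.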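 On AC50: PBMC superantigen activated with SEB plus TSST-1 one hour after compound addition.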 To be noted: primary human HUVEC with PBMC. The method in brief: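 Human umbilical vein endothelial cells co-cultured with PBMC; PBMC (75,000/well) pre-treated with compound 1 h, then activated with SEB and TSST-1 (20 ng/mL final each) for 90 h. Alamar Blue added 6 h, fluorescence 546/580 nm; bidirectional fit versus DMSO.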

Read-out in assay [9]: Interleukin-8 (IL8), CXCL8 (gene 3576)
Description: BSK_SAg_IL8: BioMAP Diversity Plus: SAg Assay for Interleukin-8 (IL8) Biomarker Activity (AID 2283094). To be noted: primary human HUVEC with PBMC; actives raise or lower the signal. The method in brief: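 Human umbilical vein endothelial cells co-cultured with PBMC, stimulated with superantigen; IL-8 measured by ELISA 24 h after chemical dosing. Bidirectional fitting versus DMSO; SRB staining in parallel cultures tracks cytotoxicity.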

Assay [10] is described as follows: BSK_SAg_Proliferation: Cell Proliferation Assessment in the BioMAP Diversity Plus: SAg Assay (AID 2283095). To be noted: primary human HUVEC with PBMC. The gist of the method: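 Human umbilical vein endothelial cells co-cultured with PBMC; sulforhodamine B total-protein staining (0.1% SRB after 10% TCA fixation, absorbance 560 nm) at 96 h in sub-confluent culture. Fitted bidirectionally against DMSO.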

Assay [11] can be described thus: BSK_SAg_SRB: Viability Assessment in the BioMAP Diversity Plus: SAg Assay (AID 2283096).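 Further: cells read one day after compound addition; hits may be either gain or loss of signal compared with DMSO.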 The following applies: primary human HUVEC with PBMC. The gist of the method: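 Endothelial/PBMC primary human co-culture; compound 24 h; fix 10% TCA, stain 0.1% SRB, A560; protein content as cytotoxicity proxy; bidirectional curve fit, DMSO = baseline.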

Where “and” joins values, the source holds several entries; their conditions need not be identical. Equal values may be shown once. Some compounds were tested as several samples or in several runs, with calls that do not always agree. Calls of active or inactive are those of the source. How the source made its calls: active means hit-call score of the fitted dose curve at least 0.9, where 1 is the maximum; inactive means score below 0.9.

Sequence of E-selectin (Homo sapiens) (P16581 whole entry, looked up): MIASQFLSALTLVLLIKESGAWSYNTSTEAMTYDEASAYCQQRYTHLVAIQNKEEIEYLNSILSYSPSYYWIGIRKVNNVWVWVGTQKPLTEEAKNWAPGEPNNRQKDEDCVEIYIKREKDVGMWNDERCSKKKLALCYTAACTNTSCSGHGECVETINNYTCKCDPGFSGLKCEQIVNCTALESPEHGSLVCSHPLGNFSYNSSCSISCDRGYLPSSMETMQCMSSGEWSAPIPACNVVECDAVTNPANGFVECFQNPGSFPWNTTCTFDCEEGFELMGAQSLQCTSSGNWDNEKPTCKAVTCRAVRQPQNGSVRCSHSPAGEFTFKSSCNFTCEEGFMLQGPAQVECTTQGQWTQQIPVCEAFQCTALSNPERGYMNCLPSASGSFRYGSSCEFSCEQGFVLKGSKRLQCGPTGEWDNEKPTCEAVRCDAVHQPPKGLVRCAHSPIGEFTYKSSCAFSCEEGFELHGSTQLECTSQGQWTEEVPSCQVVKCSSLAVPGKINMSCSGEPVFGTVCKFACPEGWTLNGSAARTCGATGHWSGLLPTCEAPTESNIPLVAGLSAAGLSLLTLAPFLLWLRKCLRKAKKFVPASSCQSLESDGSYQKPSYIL
Sequence of Tumor necrosis factor (Homo sapiens) (P01375 whole entry, looked up): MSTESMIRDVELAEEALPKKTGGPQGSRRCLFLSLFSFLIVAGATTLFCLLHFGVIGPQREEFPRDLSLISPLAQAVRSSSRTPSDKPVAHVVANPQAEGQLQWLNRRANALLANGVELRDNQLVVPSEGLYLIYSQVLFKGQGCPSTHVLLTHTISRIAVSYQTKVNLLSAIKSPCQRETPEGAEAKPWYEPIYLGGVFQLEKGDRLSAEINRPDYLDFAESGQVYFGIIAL

With `COC(=O)c1ccccc1O`, the outcome is “inactive” in [1]; “inactive” in assay [2]; “inactive” in [3]; “inactive” in assay [4]; “inactive” with CD38, CD38 (gene 952); “inactive” with CD40, CD40 (gene 958). Further, the outcome with CD69, CD69 (gene 969) was “inactive”; in [5], “inactive”; in assay [6] it was “inactive”; in assay [7], “inactive”; in [8] it was “inactive”; in assay [9], “inactive”. Also, the outcome in assay [10] and in assay [11] was inactive.
As to `CCCCC(CC)COC(=O)c1ccc(C(=O)OCC(CC)CCCC)cc1` (stereo not drawn), the outcome in assay [1] was “inactive”; in [2], “inactive”; in [3] it was “inactive”; in [4], “inactive”; with CD38, CD38 (gene 952), “inactive”; with CD40, CD40 (gene 958), “inactive”. Further, the outcome with CD69, CD69 (gene 969) is “inactive”; in assay [5] it was “inactive”; in assay [6], “inactive”; in [7], “inactive”; in [8] it was “inactive”; in [10], “inactive”. Moreover, the outcome in [11] was inactive.
With `COc1ccc2sc(C(=O)Nc3nnn[nH]3)c(OC(C)C)c2c1`, the AC50 in [1] is 14.1 µM (active); in assay [2], 33.2 µM (active); in assay [3], 28.9 µM (active); in [4], 8.99 µM (active); in the assay with CD38, CD38 (gene 952) it was 16.2 µM (active); in the assay with CD40, CD40 (gene 958) it was 9.27 µM (active). For the same compound, the AC50 with CD69, CD69 (gene 969) was 19.9 µM (active); in assay [5] it was 15.4 µM (active); in [6], 30 µM (active); in assay [7], 27.8 µM (active); in assay [8], 10 µM (active); in [9] it was 16.6 µM (active). The AC50 in assay [10] is 11.9 µM (active); in assay [11], 14.2 µM (active).
For the compound `CCn1nc(Cc2ccccc2)cc1C1CCN(C[C@H]2C[C@H](N(C)[C@@H](C(=O)O)C(C)C)C[C@@H]2c2cccc(F)c2)CC1`, the outcome in assay [1] is “inactive”; in assay [2] it was “inactive”; in [3], “inactive”; in assay [4] it was “inactive”; in the assay with CD38, CD38 (gene 952), “inactive”; with CD40, CD40 (gene 958), “inactive”. Besides, the outcome with CD69, CD69 (gene 969) was “inactive”; in [5], “inactive”; in assay [6] it was “inactive”; in [7], “inactive”; in [8] it was “inactive”; in assay [9], “inactive”. For the same compound, the result in assay [10] and in assay [11] was inactive.
`CC/C(=C\C(=N/O)C(N)=O)C(C)[N+](=O)[O-]` (stereo not drawn): the outcome in assay [1] was “inactive”; in assay [2], “inactive”; in [3], “inactive”; in assay [4], “inactive”; with CD38, CD38 (gene 952), “inactive”; with CD40, CD40 (gene 958), “inactive”. In addition, the outcome with CD69, CD69 (gene 969) was “inactive”; in assay [5], “inactive”; in assay [6], “inactive”; in [7] it was “inactive”; in assay [8], “inactive”; in [9], “inactive”. In [11], the outcome was inactive. Further, in assay [10], the AC50 was 20 µM (active).
As to `Cn1cnc([N+](=O)[O-])c1Sc1ncnc2nc[nH]c12`, the AC50 in assay [1] is 20.3 µM (active) and 5.64 µM (active); in [3], 19.2 µM (active) and 15.7 µM (active); in assay [4] it was 25.3 µM (active) and 6.4 µM (active) and 13.7 µM (active); with CD40, CD40 (gene 958) it was 13.3 µM (active) and 8.21 µM (active); in assay [5] it was 19.9 µM (active) and 12.6 µM (active); in [6] it was 6.91 µM (active) and 12.6 µM (active) and 16.9 µM (active). The AC50 in [8] was 13.7 µM (active); in assay [9], 12.9 µM (active) and 12.6 µM (active) and 9.23 µM (active); in [10], 17.3 µM (active) and 7.53 µM (active) and 7.26 µM (active). In addition, the outcome in assay [1] is “inactive”; in assay [2], “inactive”; in [3], “inactive”; with CD40, CD40 (gene 958), “inactive”; in the assay with CD69, CD69 (gene 969), “inactive”; in assay [5] it was “inactive”. The result in assay [7], in [8] and in assay [11] was inactive.
For `C=CCCCCCCCCC(=O)O`, the outcome in assay [1] is “inactive”; in [2], “inactive”; in assay [4], “inactive”; in the assay with CD40, CD40 (gene 958), “inactive”; with CD69, CD69 (gene 969), “inactive”; in assay [5], “inactive”. Moreover, the outcome in [6], in assay [7], in assay [8], in [9], in assay [10] and in assay [11] was inactive. The AC50 in assay [3] was 0.74 µM (active).
For `O=C1OC(=O)C2C3C=CC(C3)C12` (stereo not drawn), the outcome in assay [1] was “inactive”; in assay [2], “inactive”; in assay [3], “inactive”; in assay [4], “inactive”; with CD40, CD40 (gene 958) it was “inactive”; in the assay with CD69, CD69 (gene 969) it was “inactive”. Moreover, the result in assay [5], in assay [6], in [7], in assay [8], in assay [9] and in assay [10] was inactive. Also, in assay [11], the result was inactive.

Broadly, the AC50 is the concentration giving half of the maximal activity seen.
